The list is not random: actives were taken first. Their share in the collection is about 15%.
Pf growth 96h: inhibits malaria parasite growth, 96 h | P. falciparum luciferase reporter growth, 96 h | Potency, µM (series often up to 28.7 µM), without a hit: at the highest dose activity change, negative = inhibition, actives largely listed as inhibitors | 320,000 tested, 6.9% active; note: potency is the fitted concentration of half-maximal effect; % is set by controls: 0 for no effect and ±100 for the full control effect
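Plates of compound plus infected erythrocytes (2% hematocrit, 0.05% parasitemia final) incubate 96 hours, 37 C, 5% CO2. Detection reagent added; reduced luminescence from the parasites' luciferase reporter flags inhibition.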
Sm TGR inh: S. mansoni TGR enzyme inhibition. Q962Y6. purified TGR, DTNB reduction, TNB absorbance 405 nm. Potency, µM (top dose mostly 114 µM), for the others: at the highest dose activity change, negative = inhibition, hits mostly inhibitors. 360,000 tested, 3% active. AID 485364; note: potency is the fitted concentration of half-maximal effect; % is set by controls: 0 for no effect and ±100 for the full control effect; nearly all actives have a fitted effect of over 60% in size
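First, TGR (20 nM dispensed) and NADPH were mixed with compound. Second, a 15 min room-temperature incubation followed. Third, further NADPH and then DTNB were added to start the reaction. Finally, TNB absorbance was monitored kinetically.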
Pf growth 48h: inhibits P. falciparum growth in the first generation, 48 h; P. falciparum luciferase growth in erythrocytes, 48 h; Potency, µM (highest dose often 28.7 µM), without a hit: at the top dose activity change, negative = inhibition, most hits filed as inhibitors; 310,000 tested, 5.9% active; AID 504832; note: potency is the fitted concentration of half-maximal effect; % is set by controls: 0 for no effect and ±100 for the full control effect
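Luciferase-expressing P. falciparum in infected erythrocytes (2% hematocrit, 0.1% parasitemia final) in RPMI 1640/0.5% Albumax were exposed to compound for 48 hours at 37 C, 5% CO2; growth read as luminescence.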
SARS PLP yeast: inhibitors of SARS-CoV papain-like protease in yeast | AID 485353 | S. cerevisiae expressing SARS-CoV PLpro, growth rescue | 330,000 tested, 0.19% active | Potency, µM (titrated, usually from 32.9 µM), for inactives: at the highest dose activity, positive = growth rescue, hits mostly activators; calls by dose curve; note: potency is the fitted concentration of half-maximal effect; 0% is about no effect; nearly all actives have a fitted effect of over 55% in size
HCMV inh: human cytomegalovirus inhibition | activity change, negative = inhibition, % at 57.5 µM | 410,000 tested, 4.5% active | HFF cells, HCMV-luciferase reporter, 72 h; stronger effect = lower value | AID 1259415; in the data active = activity change below about -60%; inconclusive = no clear call, values can overlap the other calls; inactive = above about -39%; note: % is set by controls: 0 for no effect and ±100 for the full control effect
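Human foreskin fibroblasts infected with luciferase-reporter HCMV at MOI 1 PFU/cell, compounds at two doses. Luciferase measured 72 h post infection; normalized to buffer-only basal and Salinomycin (10uM) controls.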
HCV inhibitor: blocks hepatitis C virus; 340,000 tested, 3.4% active; Huh7.5.1 HCVcc-Cre infection, luciferase reporter, 44 h; Potency, µM (top dose mostly 41.8 µM), for the others: at the top dose activity change, negative = inhibition, usual class: inhibitors; AID 651820; note: potency is the fitted concentration of half-maximal effect; % is set by controls: 0 for no effect and ±100 for the full control effect
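Compounds are dispensed onto cells plated 4 h earlier at 1,000 per well, with HCVcc-Cre virus (about 0.5 moi) added next. Following 44 h of culture, luminescent signal is measured for 15 sec after 15 min with substrate at room temperature.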
Starred values were filed as active, the others as inactive; ? = inconclusive; nt = no result given; [ ] = another dose, or the depositor's remark. Unless noted, calls come from the whole dose curve; as a rule, active = well fitted curve in the direction sought with a large enough effect; inconclusive = small, poorly fitted or top-dose-only effect, or another doubt; inactive = no such curve, though single readings can be large; an effect the other way counts as inactive or inconclusive.

SMILES | Pf growth 96h | Sm TGR inh | Pf growth 48h | SARS PLP yeast | HCMV inh | HCV inhibitor
CCN(CC)c1ccc(C=C2C(=O)NC(=S)NC2=O)cc1 | 31% | 16µM* | -15% | 2% | -29 | ?
CCC(CC)C1C(C#N)=C(N)Oc2c1c(=O)oc1ccccc21 (configuration not stated) | ? | -10% | ? | -16% | -5 | -41%
CC(=O)Nc1nc(-c2ccc(Cl)cc2)ns1 | 122% | -1% | 195% | -42% | 96 | ?
CC1CCN(C(=O)N2c3ccccc3Sc3ccccc32)CC1 | nt | 0% | nt | -28% | -40 | 3%
O=C(Nc1ccc(Nc2ccccc2)cc1)c1c(Cl)cccc1Cl | nt | nt | nt | nt | -75* | 10µM*
CC(C)C[C@H](NC(=O)c1nc[nH]c1C(=O)N[C@@H](CC(C)C)C(=O)OC(C)(C)C)C(=O)OC(C)(C)C | 8.3µM* | -11% | 6.6µM* | -4% | -23 | ?
CS(=O)(=O)N1CCC(C(=O)Nc2cc(Cl)c(Cl)cc2Cl)CC1 | 2.1µM* | 5% | -9% | 7% | -32 | 12%
CCC1CCCCN1C(=O)c1cc(COc2ccc(-n3cncn3)cc2)on1 (configuration not stated) | 1% | -13% | 25% | 3% | -61* | 32µM*
OC(CNCCN1CCNCC1)Cc1ccccc1 (configuration not stated) | nt | nt | nt | nt | 47 | 2%
CCOc1ccc(-n2c(-c3ccc(Cl)cc3)c[n+]3c2SCC3)cc1 | 0.046µM* | 7% | 13µM* | -1% | ? | -25%
Cc1ccc2c(c1)C(=O)N1[C@H]3c4ccccc4OC[C@@H]3[C@H](c3ccccc3)[C@]1(C)C(=O)N2 | nt | nt | nt | 3% | nt | ?
N/C(=N\OC(=O)c1cccc2ccccc12)c1cccnc1 | -7% | 0% | ? | 0% | 191 | 11µM*
Cc1cccc2cc(CN(Cc3cccs3)Cc3nnnn3Cc3ccccc3)c(=O)[nH]c12 | -1%[5.75 µM] | 4% | ? | 1% | ? | 10µM*
Oc1ccc(O)c(Cc2nc3ccccc3s2)c1 | -4% | 50µM* | ? | 1% | ? | -6%
COc1ccc(N2C(=O)CC(Nc3ccc(N4CCOCC4)cc3)C2=O)c(OC)c1 (configuration not stated) | 20% | 28µM* | -14% | -1% | 23 | 17%
CCOc1cc(NC(=S)NCCCN2CCOCC2)c(OCC)cc1NC(=O)c1ccco1 | -14% | 35µM* | 12% | 0% | 16 | ?
Cc1sc(-c2cc3ccccc3oc2=O)nc1-c1ccc(Cl)cc1 | nt | 3% | nt | nt | 7 | nt
COc1ccc(C2CC3(CC(C)(C)NC(=O)N3)Oc3cc(O)ccc32)cc1 (configuration not stated) | nt | -1% | ? | 1% | 9 | -12%
O=C1C(=O)N(CCN2CCOCC2)C(c2ccccc2F)/C1=C(\O)c1ccc(S(=O)(=O)N2CCOCC2)cc1 (configuration not stated) | -27% | -1% | 27% | 1% | -9 | 18%
COc1ccc(/C=N/NC(=O)c2cccc(COCC(F)(F)C(F)F)c2)cc1 | ? | 0% | -10% | -1% | -25 | -11%
O=C(NC1CC1)C1=NOC(CNc2ncc(C(F)(F)F)cc2Cl)C1 (configuration not stated) | 12µM* | 8% | nt | -15% | -5 | ?
CCOc1ccc(C2/C(=C(/O)c3ccc(S(=O)(=O)N4CCCCC4)cc3)C(=O)C(=O)N2CCCOC)cc1OC (configuration not stated) | 3.7µM* | 1% | ? | -3% | -5 | 0%
COC(=O)C1=C(c2ccc(OC)c(OC)c2)C[C@@H]2CC[C@H]1N2C(=O)NCCOc1ccccc1 | ? | 7% | -16% | -5% | -21 | -14%
CC(C)CNC(=O)C1(C)CCCN1C(=O)c1cccnc1Oc1ccccc1 (configuration not stated) | nt | nt | nt | nt | 19 | nt
COc1ccc2nc3ccccc3nc2c1N | 39% | ? | 149% | -1% | 79 | -19%
SMILES | Pf growth 96h | Sm TGR inh | Pf growth 48h | SARS PLP yeast | HCMV inh | HCV inhibitor
Cc1occc1C(=O)NC1CCCc2ccccc21 (configuration not stated) | 6% | ? | 13µM* | -18% | 39 | 20%
CC(=O)N1c2ccc(S(=O)(=O)N3CCCCCC3)cc2CC1C(=O)NCc1ccccc1 (configuration not stated) | nt | -6% | nt | nt | -1 | nt
CCCSP1(=S)NCCCO1 (configuration not stated) | 3% | 0% | 7% | -2% | -101* | 11%
O=C(N1CCCCC1)N1CCC[C@@H]1c1noc2ccccc12 | nt | nt | nt | nt | -20 | nt
CCC[C@H]1[C@@H](NS(=O)(=O)c2ccc(C)cc2)CC[C@@]23CCCN2C(=O)CCC[C@@H]13 | nt | nt | nt | nt | -103* | nt
CC(=O)Nc1cccc(NC(=O)CCNC(=O)c2ccc(Cl)cc2)c1 | -23% | 6% | ? | 1% | 15 | 6%
CC(C)(C)NC(=S)N/N=C/c1c(Cl)cccc1Cl | 2.9µM* | -10% | 3.7µM* | 0% | -22 | -19%
CC(Sc1ccc(S(=O)(=O)N2CCOCC2)cn1)c1ccccc1Cl (configuration not stated) | nt | nt | nt | -9% | -14 | 2%
COc1ccc(C2COc3cc(O)ccc3C2)c(OC)c1O (configuration not stated) | nt | nt | nt | nt | 20 | 11%
COc1ccc(C(=O)Nc2nc(-c3nnn(-c4ccc(F)cc4F)c3C)ns2)cc1 | nt | 2% | nt | nt | -104* | nt
C[C@@H]1CN([C@@H](C)CO)C(=O)CCCn2nncc2CO[C@H]1CN(C)C(=O)Nc1cccc(Oc2ccccn2)c1 | nt | nt | nt | nt | -5 | nt
CCc1ccc(Nc2ncccc2C#N)cc1 | 107% | 9% | 91% | 5% | 15 | -5%
CC(=O)Oc1ccccc1C(=O)NC(C)CCc1ccccc1 (configuration not stated) | ? | 0% | 15µM* | -3% | -9 | ?
O=C(Nc1c(C(=O)O)[nH]c2ccc(F)cc12)c1cccc(C(F)(F)F)c1 | 15% | 0% | -4% | 0% | -29 | 22%
COc1ccc2nc(NC(=O)c3nc(S(=O)(=O)Cc4cccc(C)c4)ncc3Cl)sc2c1 | nt | ? | nt | nt | -100* | nt
Cc1ccc(N2CCN(C(=O)c3cn(C)c4ccc(S(=O)(=O)N(C)C5CCCCC5)cc4c3=O)CC2C)cc1 (configuration not stated) | nt | -2% | nt | nt | -18 | nt
Cc1c(P(=S)(c2ccccc2)c2ccccc2)[n+]2ccccc2n1C | -27% | 59% | ? | 5% | -64* | ?
CCOC(=O)c1c(C)n(Cc2ccco2)c2c1cc(O)c1ccccc12 | nt | 3% | 3.7µM* | 5% | -12 | -20%
O=c1c(-c2ccco2)[n+]([O-])c2ccccc2n1OCc1ccccc1 | ? | 10µM* | nt | 15% | -17 | -22%
